A selection: hits, their analogues and other compounds. The true share with any hit is near 2.4%.
GLP-1R inv ag = GLP-1 receptor (human) inverse agonism; P43220; Potency, µM (titrated, usually from 38.3 µM), for inactives: at the top dose activity change, negative = inhibition, most hits filed as inhibitors; HEK293 GLP-1R CRE-luciferase, luminescence, 24 h; GLP-1R form is constitutively active; 410,000 compounds, 1.6% hits; also: potency is read from the fitted curve at half-maximal effect; % is scaled to controls: 0 for no effect and ±100 for the full control effect; nearly all actives have a fitted effect of over 55% in size
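qHTS in 1536-well format: reporter HEK293 cells expressing constitutive GLP-1R activity in DMEM + 10% Nu serum, 24 hr with compounds at 37 deg C, luminescence read after 12 min with detection reagent.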
GLP1R ag = activates the human GLP-1 receptor; 380,000 compounds, 0.007% hits; HEK293 GLP-1R CRE-luciferase, luminescence, 4-6 h; cells express a hypersensitive GLP-1R form; Potency, µM (series often up to 45.6 µM), for inactives: top-dose activation, usual class: activators; also: potency is read from the fitted curve at half-maximal effect; % of control where 0% means no effect
TRHR enhancer-1 = allosterically enhances the human TRH receptor; AID 493056; P34981; enhancement, % at 2 µM; TRHR cells, fluo-8 calcium fluorescence, EC20 TRH enhancement; 360,000 compounds, 0.66% hits; in the data active = enhancement above about 30%; also: 0% is about no effect
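TRHR-expressing cells loaded with fluo-8 calcium dye were read kinetically (ex 480/em 530) during compound addition, then stimulated with an EC20 of TRH (10 nM final). Enhancement of the Gq-mediated intracellular calcium response was scored.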
HEK293 tox = cytotoxicity counter-screen for GLP-1 receptor inverse agonists. HEK293 cAMP-luciferase reporter cells, luminescence, 24 h. Potency, µM (titrated, usually from 38.3 µM), inactives show at the top dose activity change, negative = inhibition, hits mostly inhibitors. 410,000 compounds, 0.13% hits. AID 624418;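 also: loss of luciferase light is scored as toxicity; potency is read from the fitted curve at half-maximal effect; % is scaled to controls: 0 for no effect and ±100 for the full control effect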
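1536-well qHTS counterscreen of the MLSMR; 200 cells/uL, 12 h pre-incubation, 23 nL cpd, 24 h at 37 deg C 5% CO2, luciferase detection reagent, 12 min RT, luminescence. Inhibition = undesired.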
PTHR1 ag = agonists of human PTHR1 parathyroid hormone receptor; AID 743266; 410,000 compounds, 0.075% hits; Q03431; Potency, µM (titrated, usually from 115 µM), without a hit: at the top dose activation, usual class: activators; HEK293 GP2 PTHR1 cells, GloSensor cAMP luminescence, 1 h; also: potency is read from the fitted curve at half-maximal effect; nearly all actives have a fitted effect of over 55% in size
Target sequence (Q03431 whole entry, looked up): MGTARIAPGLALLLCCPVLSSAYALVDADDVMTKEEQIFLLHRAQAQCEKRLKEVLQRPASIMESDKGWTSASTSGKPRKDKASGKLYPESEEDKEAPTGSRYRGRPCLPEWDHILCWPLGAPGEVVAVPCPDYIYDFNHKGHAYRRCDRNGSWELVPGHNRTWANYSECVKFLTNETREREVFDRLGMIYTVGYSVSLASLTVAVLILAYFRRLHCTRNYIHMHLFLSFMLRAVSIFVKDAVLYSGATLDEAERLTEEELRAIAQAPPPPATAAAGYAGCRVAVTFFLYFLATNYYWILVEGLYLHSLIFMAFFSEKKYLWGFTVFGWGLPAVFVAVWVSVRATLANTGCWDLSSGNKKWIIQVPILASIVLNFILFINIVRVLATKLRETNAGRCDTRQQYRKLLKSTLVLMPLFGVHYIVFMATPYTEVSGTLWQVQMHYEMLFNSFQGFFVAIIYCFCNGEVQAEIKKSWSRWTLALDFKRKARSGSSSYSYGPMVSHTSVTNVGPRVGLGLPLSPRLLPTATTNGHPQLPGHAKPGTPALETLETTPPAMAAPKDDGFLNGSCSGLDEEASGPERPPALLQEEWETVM
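HEK-293-derived GP2 cells expressing PTHR1 and a GloSensor cAMP reporter, 3,000/well, plated overnight, given luciferin plus IBMX (each 0.5 mM as added) for 1 h at 37 °C, then compound for 1 h at 37 °C. Luminescence was read after 15 min at room temperature.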
TRHR agonist-1 = TRH receptor (human) agonism. P34981. TRHR cells, calcium flux fluo-8, FDSS agonist mode. activation, % at 2 µM. 360,000 compounds, 0.18% hits. AID 493084; in the data active = activation above about 30%; also: 0% is about no effect
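TRHR-expressing cells, plated overnight in medium with 10% serum, were loaded with fluo-8 calcium dye at room temperature. After a 10 s baseline, library compound was pin-added and calcium release was recorded kinetically (ex 480/em 530) as agonist response.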
TRHR enhancer-2 = human TRH receptor allosteric enhancement confirmation; activity change, negative = inhibition, % at 46.1 µM; TRH receptor cell assay, enhancer confirmation qHTS; shares compounds with TRHR enhancer-1; 970 tested, under 10 active;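 also: compound effect scored on response to added TRH at EC20 of 10 nM; 0% is about no effect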
TRHR agonist-2 = confirmation of human TRH receptor agonists; shares compounds with TRHR enhancer-1; 970 compounds, 8% hits; Potency, µM (doses to about 46.1 µM), inactives show top-dose activation, hits mostly activators; AID 493078; TRHR-expressing cells, agonist activation read-out; also: potency is read from the fitted curve at half-maximal effect; 0% is about no effect; nearly all actives have a fitted effect of over 75% in size
Numbers without * were called inactive; i = inactive; ? = inconclusive; / = no result given; [ ] = remark or other dose. Unless noted, calls follow the shape of the dose curve; as a rule, active = well fitted curve in the direction sought with a large enough effect; inconclusive = small, poorly fitted or top-dose-only effect, or another doubt; inactive = no such curve, though single readings can be large; an effect the other way counts as inactive or inconclusive.

SMILES | GLP-1R inv ag | GLP1R ag | TRHR enhancer-1 | HEK293 tox | PTHR1 ag | TRHR agonist-1 | TRHR enhancer-2 | TRHR agonist-2
Cc1ccc(C)c(OCC(O)CN2CCC(C)CC2)c1C (configuration not stated) | ? | 12% | -3 | -24% | i | 0 | / | /
O=C(CSc1ccc(-c2cccnc2)nn1)N1CCCc2ccccc21 | / | / | 41* | / | / | 0 | -7 | 0%
Cn1nc(C(=O)OCC(=O)Nc2ccc(Cl)cc2Cl)c2ccccc2c1=O | 4% | 1% | 42* | -4% | -18% | 0 | -2 | -1%
COc1ccc(CCNC(=O)c2ccc3c(c2)N(Cc2ccccc2Cl)C(=O)c2ccccc2S3)cc1OC | -20% | / | -8 | 3% | i | 1 | / | /
CCc1cc(CN2CCOCC2)c(NC(=O)c2ccccc2)s1 | -2%[0.307 µM] | 28% | 64* | 0%[0.307 µM] | i | 1 | -8 | 1%
O=C(Nc1ccc(Cl)cc1Cl)c1ccc2c(=O)n3c(nc2c1)CCC3 | 8% | 6% | -5 | -5% | i | 26 | 2 | ?
Cc1ccc(N(C(=O)CNC(=O)c2cccs2)C(C(=O)NC2CCCC2)c2ccncc2)cc1 (configuration not stated) | -9% | 4% | 5 | 1% | -24% | 0 | / | /
Cc1cccc(NC(=O)CSc2cccc3cccnc23)c1 | -8% | 24% | -3 | -9% | i | 27 | -13 | 1%
Cc1cccc(OCCNS(=O)(=O)c2ccc(Cl)cc2)c1 | ? | 7% | 51* | 2% | i | 1 | 4 | 1%
CC1C/C(=N\NC(=S)NCc2ccccc2)CC(C)(C)C1 (configuration not stated) | ? | 0% | -7 | ? | -10%[57.5 µM] | -1 | / | /
CC1(C)Cc2c(sc(NC(=O)c3ccc4ncsc4c3)c2C(N)=O)C(C)(C)N1 | 74% | 20% | 44* | ? | -10% | 0 | 9 | 0%
O=C(CSc1nc2cccnc2n1Cc1ccccc1)NCc1ccco1 | -15% | -3% | -1 | -10% | i | -1 | / | /
O=C1NC(=Nc2ccc3ccccc3c2)S/C1=C/c1ccco1 | 20% | 13% | 3 | 1% | -12% | -1 | / | /
O=C1OC2(c3ccc(O)cc3Oc3cc(O)ccc32)c2ccccc21 | / | 5% | / | / | / | / | / | /
COc1ccc2sc(N(CCCN(C)C)C(=O)c3nc4ccccc4s3)nc2c1 | -12% | 4% | -3 | 13% | -2% | 0 | / | /
CC(OC(=O)c1ccc2ncsc2c1)C(=O)N1CCCC1 (configuration not stated) | / | / | -5 | / | / | 0 | / | /
CC(C)COC(=O)N1CCCCC1c1cc(C(=O)NC(C)C)no1 (configuration not stated) | 9% | -3% | / | 4% | -35% | / | / | /
OCC1OC(n2cnc3c(SCc4ccccc4)nc(NO)nc32)C(O)C1O (configuration not stated) | 1% | 2% | / | 0% | i | / | / | /
CC(=O)c1ccccc1OCCOc1ncnc2sccc12 | 57% | 11% | 60* | 2% | -24% | 1 | 1 | 7%
O=C(CSc1nnc(-c2ccccc2)c(-c2ccccc2)n1)NCc1ccco1 | ? | -7% | 61* | ? | i | 0 | -13 | 2%
COc1cc(/C=N/S(=O)(=O)CCc2ccccc2)cc(OC)c1O | 4% | -3% | 2 | -3% | i | 1 | / | /
N#C/C(=C/c1ccc(N2CCOCC2)o1)C(=O)NC1CCCCC1 | 23% | 20% | 2 | -5% | -51% | 47* | ? | 21µM*
Cc1cc([N+](=O)[O-])ccc1NC(=O)c1ccco1 | 42% | 8% | 46* | 8% | -1% | -1 | -3 | 0%
CN(CCCn1c(=S)[nH]c2ncccc2c1=O)Cc1ccccc1 | 1% | -4% | 46* | -11% | i | -1 | 3 | -1%
Cc1ccc(-n2c(C)n[nH]c2=S)cc1C | 19% | -4% | 45* | -8% | -4% | 0 | -7 | -1%
SMILES | GLP-1R inv ag | GLP1R ag | TRHR enhancer-1 | HEK293 tox | PTHR1 ag | TRHR agonist-1 | TRHR enhancer-2 | TRHR agonist-2
Cc1cc2c(s1)c1cnn(Cc3ccc(S(C)(=O)=O)cc3)c(=O)c1n2C | / | / | -1 | / | / | -1 | / | /
O=C(CN1C(=O)c2ccccc2S1(=O)=O)c1ccc(OC(F)F)cc1 | ? | -24% | 2 | 6% | -34% | 0 | / | /
COc1ccc(S(=O)(=O)N2CCN(c3ccc4nnc(-c5ccccc5)n4n3)CC2)cc1 | 28% | 2% | 48* | -21% | i | 0 | 4 | -1%
CC(NS(=O)(=O)c1ccc(F)cc1)C(=O)NCc1ccncc1 (configuration not stated) | 10% | -4% | -3 | 8% | -14% | 0 | / | /
COc1ccc(-c2csc3nc(-c4cccnc4)nc(Cl)c23)cc1OC | ? | 32% | -1 | -13% | -30% | 0 | / | /
CC(C)=CCn1c2ccc(NC(=O)Nc3cccnc3)cc2c(=O)n1C | 9% | 3% | / | -3% | i | / | / | /
Cc1cccc2cc(CNCc3ccccc3)c(Cl)nc12 | ? | 16% | -2 | 3% | i | 0 | / | /
CC(C)C1N(C(=O)N(C)C)CCN1S(=O)(=O)c1ccccc1 (configuration not stated) | -10% | 8% | 5 | -5% | i | 0 | / | /
CCOC(=O)C1(Cc2cccc(OC)c2)CCN(Cc2cccc(OC)c2OC)CC1 | ? | 7% | 3 | -21% | -32% | 1 | / | /
CCOC(=O)c1cc(CC)sc1NC(=O)COC(=O)c1ccccn1 | 58% | 13% | 3 | -4% | -1% | 36* | 6 | 1%
CC1CCCN(C(=O)CCCn2c(=S)[nH]c3ccccc3c2=O)C1 (configuration not stated) | 9% | 4% | 8 | -12% | i | -1 | / | /
CCC(C(=O)O/N=C(\N)c1ccccc1)c1ccccc1 (configuration not stated) | ? | -2% | -8 | -8% | i | 1 | / | /
COc1ccc2nc3ccccc3nc2c1 | 41% | 8% | 49* | 2% | -27% | 1 | -1 | 2%
Cc1ccc(/C=C/c2nc3ccccc3[nH]2)o1 | -11% | 0% | 46* | 11% | -29% | 1 | ? | 8%
